# About 13,000 (27%) of roughly 48,000 compounds showed an effect of 50% or more. This is one part of the list.
# Tested on: Wolbachia pipientis
# Experiment: Anti-Wolbachia Cell-Based Screen
# Type: functional
# Parameters: scale not given: in the data most compounds retested in dose-response had high values
# Conditions: 5 µM
row,SMILES,Percent Effect
1,O=C(N1CCCC1)N1Cc2nccn2CC(Cn2ncccc2=O)C1 (configuration not stated),113.1%
2,CC1CCCCN1Cc1ccc(-c2ccccc2C(=O)O)cc1 (configuration not stated),-6.204%
3,Cc1nccc(CN2CC[C@H](Oc3cccc(F)c3)[C@@](C)(O)C2)n1,-4.258%
4,CN1C(=O)[C@H]2CC[C@@H]1CN(C(=O)Nc1ccccc1C(F)(F)F)C2,-23.74%
5,O=C(CCOCC(F)(F)F)N1CCCC1c1noc(C2CC2)n1 (configuration not stated),110.3%
6,CCC(C)N(Cc1cccnc1)Cc1cc2c(cc1OC)OCO2 (configuration not stated),6.738%
7,CN(Cc1ccc2c(c1)OCO2)C(=O)c1ccc(=O)n(C)c1,-0.4136%
8,CC(C)c1cc(C(=O)NCc2nc(-c3ccc(F)cc3)n[nH]2)n[nH]1,8.194%
9,CCN(CC)Cc1cc(C(=O)N2CCCC(CC)(C(=O)O)C2)c(C)o1 (configuration not stated),1.255%
10,CC(NC(=O)N1CCC(CO)CC1)c1csc2ccccc12 (configuration not stated),-26.26%
11,CCNC(=O)[C@@H]1C[C@H](N)CN1c1cc(CC)nc(N(C)C)n1,116.6%
12,CCc1nc(NS(=O)(=O)c2cc(C)c(F)cc2Cl)no1,-1.735%
13,Br.Cc1cc(C)nc(NCCC(=O)NCCn2ccnc2C)n1,178%
14,O=C(c1cc(Cn2cnc3ccccc32)on1)N1CCOCC1,-10.83%
15,COc1ccc(C(=O)NCCCNc2ncccn2)c(OC)c1,-2.256%
16,CN(Cc1ccc2c(c1)OCO2)Cc1cscn1,9.115%
17,Cc1ccc(SCCN(C)C(=O)c2cn(CCN)nn2)cc1,1.127%
18,CN1CCN(C(=O)c2cc(NC(=O)c3ccccc3)n(C)n2)CC1,103.5%
19,CC(C)CN1C[C@@H]2CN(S(=O)(=O)c3cccs3)C[C@@H]2C1=O,-12.36%
20,CC(C)OCCCNC(=O)CSc1nnc(OC(C)C)s1,-7.044%
21,COCCn1cnnc1Cn1ccnc1-c1ccoc1,3.29%
22,Cc1nnc(NCc2cccc(OCc3ccccn3)c2)c(C#N)c1C,115.9%
23,CC(C)NC(=O)N1CCN(CCn2cccn2)c2ncccc2C1.O=C(O)C(F)(F)F,105%
24,CN(C)C(=O)N1CCN(C(=O)CCc2ccccc2)[C@H]2CS(=O)(=O)C[C@H]21,-4.375%
25,CCc1ccc(CNC(=O)CCNS(=O)(=O)c2cn(C)c(C)n2)s1,-8.825%
26,CS(=O)(=O)c1cccc(S(=O)(=O)NC(=O)CCC2CCCCC2)c1,-13.77%

row,SMILES,Percent Effect
1,Cn1ccnc1-c1nccn1C[C@@H]1CCCN2CCCC[C@H]12,-12.88%
2,CC(O)CN1CCC(CNCc2cccc(C(N)=O)c2)CC1 (configuration not stated),1.784%
3,COc1ccc(C(=O)NC[C@H]2COCc3nc4cc(C)ccc4n32)cc1,-9.863%
4,CC(C)N(C)[C@@H]1CCN(Cc2ccoc2)[C@H]1Cc1ccccc1,-14.75%
5,Cc1ccc(CN2CCCC3(CCCC(=O)N3C)C2)s1.O=C(O)C(F)(F)F (configuration not stated),5.855%
6,CCN(CC)C(=O)CCNC(=O)N1CCC(c2ccccc2)C1 (configuration not stated),4.092%
7,CCCn1nc(C)c(CNC(=O)c2snnc2C)c1C,-13.49%
8,CCc1cnc(N2CC3(CCN(C(=O)c4ccoc4)C3)C2)nc1,-9.292%
9,CN(C)C(=O)COCc1cncc2c1CCN(Cc1ccccn1)C2.O=C(O)C(F)(F)F.O=C(O)C(F)(F)F,86.2%
10,O=C(NCCc1cscn1)c1coc(CN2CCOCC2)c1,-2.273%
11,CN(Cc1nc(CS(C)(=O)=O)no1)c1ccccc1,1.355%
12,CC1CCN(C(=O)C2CCCN(C(=O)Nc3ccccn3)C2)CC1 (configuration not stated),-1.039%
13,Cn1c(CN2CCOC(c3nc(C(C)(C)C)n[nH]3)C2)nnc1C1CC1 (configuration not stated),2.258%
14,CCN(CC)c1nc(C)cc(C(=O)Nc2cnn(CC)c2)n1,114.1%
15,CN(Cc1ccco1)c1ccc(-c2nccn2C)nn1,-4.631%
16,CC(C)(C)C(=O)NCCCc1nc2ccccc2[nH]1,0.1098%
17,CCn1ccnc1CN1CCC(CCC(=O)Nc2ccccc2Cl)CC1,11.39%
18,Cn1cnc2c1CCN(CCS(=O)(=O)c1ccccc1)C2,2.795%
19,COCC(=O)NC[C@@]1(COc2cnccn2)C[C@@H](O)[C@@H](O)C1.Cl,-5.232%
20,Cn1ccc(C(=O)N2CCCC(Cc3cccc4cccnc34)C2)n1 (configuration not stated),100.6%
21,Cc1csc2c(=O)n(CCSc3cnn[nH]3)cnc12,116%
22,Cc1cccc(S(=O)(=O)N2CCCC3(CCCN3S(C)(=O)=O)C2)c1 (configuration not stated),110.4%
23,CCc1ccc(CN2CCN(c3ccc(C(N)=O)cn3)CC2)nc1,17.95%
24,CN(c1nc(Cn2cnccc2=O)cs1)C1CC1,6.38%
25,CCN1CCOC(CNCc2ccccc2OCc2ccccn2)C1 (configuration not stated),9.704%
26,CN(CC1=CCCN(Cc2cccc(C#N)c2)C1)C(=O)c1ccco1,6.358%

# Reference: ChEMBL document CHEMBL3988442, “University of Dundee, Small-Polar-MMV Screening Library” (2021)
